This is a sample that favours compounds with a hit; in the whole collection about 2.3% have one here.
LEDGF integ inh: blockers of LEDGF/p75-dependent integrase strand transfer – biochemical, TR-FRET, high throughput, primary screen. TR-FRET IN-LEDGF/p75 DNA integration, Eu/Cy5. inhibition, % at 3.7 µM. hit rate 0.64% among 370,000;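 active means inhibition above the screen-wide mean plus 3 SD, cut at about 13% in these data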;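 further: signal is the Cy5 over europium emission ratio at 671 and 618 nm; 0% = plate median of compound wells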
PLC-beta3 inh: human PLC-beta3 inhibitors, primary screen, biochemical, fluorescence. 1-phosphatidylinositol 4,5-bisphosphate phosphodiesterase beta-3 (Homo sapiens), Q01970. hit rate 0.18% among 370,000. inhibition, % at 12.2 µM. Purified PLC-beta3, fluorogenic substrate; in the data active means inhibition above about 11%;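 further: 0% = median of compound wells on plate and 100% = full blocker control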
UHRF1 binding: UHRF1 methylated DNA binding inhibitors, primary screen, counter-screen for MBD2 inhibitor project, biochemical, TR-FRET, human UHRF1, single concentration | UHRF1 binding to methylated oligo | inhibition, % at 4.4 µM | hit rate 0.75% among 370,000 | E3 ubiquitin-protein ligase UHRF1 (Homo sapiens), Q96T88; in the data active means inhibition above about 21%;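 further: UHRF1 SRA domain binding a hemimethylated CpG hairpin DNA probe; 0% = median of test compound wells and 100% = reference inhibitor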
PLC-gamma1 inh: PLC-gamma1 enzyme inhibitors, primary screen, biochemical, fluorescence, purified enzyme; 1-phosphatidylinositol 4,5-bisphosphate phosphodiesterase gamma-1 (Homo sapiens), P19174; fluorogenic substrate; inhibition, % at 12.2 µM; hit rate 0.84% among 370,000; AID 720700, 2013; in the data active means inhibition above about 9.5%
MBD2 inh: inhibitors of MBD2 binding to methylated DNA, primary screen, biochemical, TR-FRET, DNA-binding domain, human | Methyl-CpG-binding domain protein 2 (Homo sapiens), Q9UBB5 | MBD2 binding to methylated oligonucleotide | inhibition, % at 4.4 µM | hit rate 0.31% among 370,000; in the data active means inhibition above about 13%
Target sequence (Q9UBB5 whole entry, looked up, the tested form may be a part): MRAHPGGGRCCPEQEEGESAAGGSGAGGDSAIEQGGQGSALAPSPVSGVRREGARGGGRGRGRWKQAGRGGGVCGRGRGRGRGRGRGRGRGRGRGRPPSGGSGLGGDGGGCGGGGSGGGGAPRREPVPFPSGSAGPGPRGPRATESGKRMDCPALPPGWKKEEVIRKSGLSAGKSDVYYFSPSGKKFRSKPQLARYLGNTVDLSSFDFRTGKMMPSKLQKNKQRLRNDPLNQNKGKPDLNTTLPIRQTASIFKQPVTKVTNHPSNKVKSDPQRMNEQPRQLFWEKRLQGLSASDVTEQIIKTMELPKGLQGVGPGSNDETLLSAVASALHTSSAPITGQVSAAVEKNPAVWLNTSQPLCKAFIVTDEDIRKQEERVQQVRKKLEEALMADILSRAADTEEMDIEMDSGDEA
An asterisk follows results filed as active.

SMILES | LEDGF integ inh | PLC-beta3 inh | UHRF1 binding | PLC-gamma1 inh | MBD2 inh
COc1ccc(-n2c(SCC(=O)N(CC(C)C)CC(C)C)nnc2-c2ccncc2)cc1 | 3 | 3 | -1 | 2 | -1
COc1ccc(OC)c(COC(=O)c2cccc(S(=O)(=O)N3CCCCC3)c2)c1 | -6 | -6 | 21* | 4 | 6
CC(C)(C)C1CCc2[nH]nc(C(=O)O)c2C1 (configuration not stated) | 5 | 10 | 2 | 15* | -1
O=C(CN1CCCCC1)Nc1c2c(nc3ccccc13)N(c1ccccc1)CC2 | 14* | -402 | 1 | -319 | 2
COc1ccc(/C=C(/NC(=O)c2ccccc2)C(=O)N2CCCCC2)cc1OC | 2 | -6 | -1 | -2 | -1
CCOc1cc(C(=O)NC(C)CC)cc(OCC)c1OCC (configuration not stated) | 0 | 1 | 27* | -1 | 3
COC(=O)[C@]12CCCCC=C1N(Cc1ccc(OC)cc1)C(=O)[C@@H]2CC(=O)NCc1cccc(C(F)(F)F)c1 | 2 | -3 | -2 | 1 | -4
COc1ccc(Cl)cc1NC(=O)CSc1nnc(CNC(=O)c2ccco2)o1 | -4 | 1 | 22* | 1 | 0
CCOC(=O)[C@]12CCCCC/C=C\1N(CCc1ccc(Cl)cc1)C(=O)[C@H]2CC(=O)N1CCCCC1 | -1 | -1 | 1 | -1 | -2
COC(=O)[C@]12C[C@H](CC(=O)NCC3CCCCC3)C(=O)N(CCc3ccc(OC)c(OC)c3)C1=C[C@H](C1CCCC1)O[C@@H]2C | -2 | 1 | -4 | 0 | 3
CC(C)(CN1CCN(Cc2ccccc2)CC1)NS(=O)(=O)c1ccccc1 | 1 | -6 | 22* | 5 | 4
Cc1[nH]n(-c2ccccc2)c(=O)c1C(C[N+](=O)[O-])c1ccccc1Cl (configuration not stated) | -3 | -2 | -8 | 0 | -8
COc1cc2c(=O)n(Cc3ccccc3)c(=O)n(CC(=O)NCCc3ccccc3)c2cc1OC | 0 | 8 | 3 | 9.5* | -3
COC(=O)c1cc(Br)c(=O)n(-c2ccccn2)c1 | 1 | 5 | 37* | 3 | -6
Cc1nc(SCc2ccc(O)c([N+](=O)[O-])c2)c([N+](=O)[O-])[nH]1 | -2 | 7 | -1 | 6 | -5
O=C(NC(Cc1ccccc1)C(=O)O)/C(=C/c1ccccc1)NC(=O)c1ccccc1 (configuration not stated) | 1 | -10 | 9 | 0 | 10
O=C(Nc1ccc(Oc2ccccc2)cc1)C1CCCN1S(=O)(=O)c1cccc2cccnc12 (configuration not stated) | 0 | 1 | -4 | 0 | -6
CC(=O)c1nn(-c2ccc(Cl)cc2)cc1C(=O)c1ccc(C)cc1 | -4 | -7 | 26* | -1 | 9
COc1ccccc1-c1ccc(/C=C2/C=C(C)OC2=O)o1 | 10 | -171 | -3 | -144 | 1
COc1cc(/C=C2/C(=N)N3OC(C)=CC3=NC2=O)ccc1OC(=O)c1ccco1 | 0 | -6 | 3 | -2 | 7
Clc1ccc2nc(CN3CCCCC3)cn2c1 | 4 | 7 | 27* | 4 | 1
Cn1nc(Cc2n[nH]c(=S)n2C)c2ccccc2c1=O | -5 | -5 | 56* | 0 | 1
Cc1cc(S(=O)(=O)N2CCCOC2CNC(=O)C(=O)NCc2ccco2)ccc1F (configuration not stated) | 0 | -1 | 56* | 5 | -4
COc1ccccc1CN1CC(C(=O)N(C)CCOc2ccccc2)CCC1=O (configuration not stated) | -2 | -5 | 1 | -1 | -3
Cc1ccc(-c2n[nH]c(=S)c3ccccc23)cc1 | -4 | -6 | 40* | 0 | 6
SMILES | LEDGF integ inh | PLC-beta3 inh | UHRF1 binding | PLC-gamma1 inh | MBD2 inh
O=C(COc1ccc([N+](=O)[O-])cc1)Nc1cc(S(=O)(=O)N2CCCCC2)ccc1N1CCCCC1 | 5 | -2 | 22* | -1 | 10
COc1ccccc1NC(=S)N(CCCN1CCOCC1)Cc1cn(C)c2ccccc12 | 1 | -1 | 2 | 0 | 4
CC(=O)N1CCCN(C(=O)CCn2nnc3ccccc32)CC1 | 0 | 0 | 91* | -3 | -2
CC1CCC2(CC1)CCN(CCCOC(=O)NCc1ccc(Cl)cc1)C2=O (configuration not stated) | 5 | 1 | -1 | 1 | -3
Cc1cc(OC(C)CCN2CCC(C(O)(c3ccccc3)c3ccccc3)CC2)ccc1Br (configuration not stated) | 0 | 2 | -2 | 5 | -6
O=C(C(=Cc1ccc(F)cc1)c1ccccc1)c1ccc(O)cc1 | 1 | 1 | -1 | -1 | -3
CC1=C/C(=C\c2ccc(Br)o2)C(=O)O1 | 11 | -3 | 53* | -7 | 16*
Cc1nn(C)c(Cl)c1NC(=O)OCc1ccc(Cl)cc1Cl | 5 | -1 | 53* | 7 | 1
CC[C@@]1(C(=O)OC)N[C@H](CN(C)C(=O)Nc2ccc(OC)cc2)[C@@H]2C(=O)N(C)C(=O)[C@@H]21 | -5 | 0 | 22* | 2 | 11
O=C1/C(=C/c2cccs2)CCC/C1=C\c1cccs1 | 20* | -35 | 9 | -18 | 1
CSc1ccc(CN2CCCC(CO)(Cc3ccccc3)C2)cc1 (configuration not stated) | -5 | 1 | -1 | 2 | -3
O=C(OCn1nnc2ccccc2c1=O)c1ccc(F)c(S(=O)(=O)N2CCOCC2)c1 | 2 | 4 | 73* | 0 | 2
CC(C)(C)OC(=O)N1CCC(c2ccc[nH]2)(c2c[nH]c3ccccc23)CC1 | 5 | 0 | 0 | -1 | -3
O=C(NC1CCCCN(Cc2cccc(C(F)(F)F)c2)C1=O)c1ccc(F)c(F)c1 (configuration not stated) | 5 | 0 | 2 | 1 | 1
COC(=O)[C@]12C[C@H](CC(=O)N3CCOCC3)C(=O)N(Cc3ccccc3)C1=C[C@H](C(C)C)O[C@@H]2C1CC1 | 0 | 5 | 0 | 1 | -1
COCCNC(=O)CN(C(=O)Cn1nnc2ccccc21)c1ccc(F)c(Cl)c1 | 0 | -1 | 81* | -3 | 10
Cc1ccccc1N(C(=O)c1snc(C(N)=O)c1N)C(C(=O)NC1CCCCC1)c1ccc(O)cc1 (configuration not stated) | -1 | -404 | 50* | -301 | -6
Cc1ccc(S(=O)(=O)N2CCCCC2)cc1NC(=O)COC(=O)c1ccc(O)cc1 | -2 | 0 | 34* | -1 | -1
CCCC(=O)N1CCC[C@]2(CC[C@@H](CCC(=O)OCC)O2)C1 | 4 | 0 | 4 | -2 | 2
O=[N+]([O-])c1ccc2nc(COCc3nc4ccccc4[nH]3)[nH]c2c1 | 0 | 2 | 0 | 3 | 0
Cc1nn(-c2ccccc2)c(C)c1C=NNC(=O)CSc1nc2ccccc2n1C | 1 | 1 | 4 | 0 | 8

Assay outcomes deposited in PubChem by The Scripps Research Institute Molecular Screening Center.
